# Source: PubChem BioAssay (NCATS)
# Results filed as inconclusive are left out. Where a call stands in place of a potency, no number is given. Unmarked numbers belong to inactive results. Calls of active or inactive are those of the source. Unless noted, the call rests on the fitted dose curve; in most records, active means well fitted curve in the direction sought with a large enough effect; inconclusive means small, poorly fitted or top-dose-only effect, or another doubt; inactive means no such curve, though single readings can be large; an effect the other way counts as inactive or inconclusive.
# Experiments:
# [1] = molecular target: Calcium and integrin-binding protein 1 (Homo sapiens) (UniProt Q99828); assay: Primary qHTS for Identification of Calcium Integrin Binding Protein 1 (CIB1) Competitor (AID 1508620);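 further: GST tagged CIB1 binding a fluorescein labelled alphaIIb integrin peptide tracer; top concentration of the series differs between compounds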
# Outline: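 CIB1-GST (1 uM final) and compound incubated 15 min at room temperature before adding FITC-alphaIIb peptide tracer (100 nM final). Competition for binding read by fluorescence polarization (ex 480, em 540) after another 15 min at room temperature.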
# [2] = Primary qHTS for small molecule stabilizers of the endoplasmic reticulum resident proteome: Secreted ER Calcium Modulated Protein (SERCaMP) assay (AID 1508630)
# Outline: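 GLuc-SERCaMP-expressing SH-SY5Y cells, pretreated 16 h with compound, are challenged with thapsigargin to empty ER calcium stores; after 4 h, coelenterazine is added directly to the medium and luminescence is imaged.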
# [3] = A High-Content qHTS Against Drug Library for the Identification of Small Molecules that Inhibit DYT1 Early Onset Primary Dystonia-Associated Cell Pathology (AID 1645839; calls by dose curve; further: series mostly up to about 46 µM)
# Outline: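 In this high-content image screen, delE TorsinA mislocalization in inducible Flp-In 293 cells is scored as %pathology, with cell count serving as the counterscreen. Compound exposure lasts 48 h under tetracycline induction in reduced-serum medium.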
# [4] = molecular target: Cytochrome P450 2D6 (Homo sapiens) (UniProt P10635); assay: Cytochrome P450 family 2 subfamily D member 6 (CYP2D6) small molecule antagonists: luciferase biochemical (cell-free) qHTS assay (AID 1645840; active means well fitted curve in the direction sought with a large enough effect in the repeat runs; an effect the other way counts as inactive or inconclusive; further: series mostly up to about 57 µM; nearly all actives have a fitted effect of over 55% in size)
# Outline: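 P450-Glo luminescent screen: recombinant CYP2D6 enzyme–proluciferin substrate mix preincubated with compound 10 min at room temperature, then NADPH regeneration added for 1 h at room temperature. Detection reagent added for 20 min; luciferin light read as relative luminescence units.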
# [5] = molecular target: Cytochrome P450 2C9 (Homo sapiens) (UniProt P11712); assay: Cytochrome P450 family 2 subfamily C member 9 (CYP2C9) small molecule antagonists: luciferase biochemical (cell-free) qHTS assay (AID 1645842; active means well fitted curve in the direction sought with a large enough effect in the repeat runs; an effect the other way counts as inactive or inconclusive; further: nearly all actives have a fitted effect of over 55% in size; further: potency means the concentration at half of the fitted maximal effect)
# Outline: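 Luminescence, after 20 min with luciferin detection reagent, reflected CYP2C9 turnover during a 1 h NADPH-driven reaction at 37C. Enzyme-substrate mix contained 0.4% bovine serum albumin and was preincubated with compound 10 min at room temperature.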
# [6] = molecular target: Papain (Carica papaya) (UniProt P00784); assay: Primary qHTS assay for inhibitors of the protease papain (AID 1645873);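 further: papain turnover of Z-FR-AMC read as the AMC fluorescence gain over 10 min; series mostly up to about 50 µM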
# Chain of Papain (Carica papaya) (P00784 whole entry, looked up): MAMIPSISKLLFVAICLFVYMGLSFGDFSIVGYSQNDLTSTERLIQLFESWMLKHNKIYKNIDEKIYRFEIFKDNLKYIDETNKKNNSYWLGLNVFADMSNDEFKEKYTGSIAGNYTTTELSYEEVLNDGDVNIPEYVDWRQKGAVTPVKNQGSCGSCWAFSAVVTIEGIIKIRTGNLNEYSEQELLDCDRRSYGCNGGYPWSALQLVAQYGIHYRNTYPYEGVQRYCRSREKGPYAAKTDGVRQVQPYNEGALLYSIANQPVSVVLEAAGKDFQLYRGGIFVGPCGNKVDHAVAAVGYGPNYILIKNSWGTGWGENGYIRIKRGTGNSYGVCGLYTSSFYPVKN
# Chain of Calcium and integrin-binding protein 1 (Homo sapiens) (Q99828 whole entry, looked up): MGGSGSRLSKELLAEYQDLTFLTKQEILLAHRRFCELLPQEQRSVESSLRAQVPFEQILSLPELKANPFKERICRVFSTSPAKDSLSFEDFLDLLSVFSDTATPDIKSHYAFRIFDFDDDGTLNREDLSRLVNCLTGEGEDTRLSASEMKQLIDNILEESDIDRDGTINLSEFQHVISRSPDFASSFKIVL
# Chain of Cytochrome P450 2C9 (Homo sapiens) (P11712 whole entry, looked up): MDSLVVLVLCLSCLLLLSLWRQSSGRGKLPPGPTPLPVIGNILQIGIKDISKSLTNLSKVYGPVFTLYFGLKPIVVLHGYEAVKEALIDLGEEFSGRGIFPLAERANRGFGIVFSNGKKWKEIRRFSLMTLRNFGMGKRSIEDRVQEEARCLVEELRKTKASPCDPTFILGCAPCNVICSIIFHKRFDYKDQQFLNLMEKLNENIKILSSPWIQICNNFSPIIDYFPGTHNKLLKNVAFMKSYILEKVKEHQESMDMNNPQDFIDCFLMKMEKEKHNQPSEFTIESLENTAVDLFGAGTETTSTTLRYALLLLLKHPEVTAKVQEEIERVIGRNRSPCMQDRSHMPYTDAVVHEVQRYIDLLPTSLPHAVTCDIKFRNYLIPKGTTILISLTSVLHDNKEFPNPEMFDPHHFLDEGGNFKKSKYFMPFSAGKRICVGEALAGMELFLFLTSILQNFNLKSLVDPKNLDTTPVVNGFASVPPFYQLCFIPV
# Chain of Cytochrome P450 2D6 (Homo sapiens) (P10635 whole entry, looked up): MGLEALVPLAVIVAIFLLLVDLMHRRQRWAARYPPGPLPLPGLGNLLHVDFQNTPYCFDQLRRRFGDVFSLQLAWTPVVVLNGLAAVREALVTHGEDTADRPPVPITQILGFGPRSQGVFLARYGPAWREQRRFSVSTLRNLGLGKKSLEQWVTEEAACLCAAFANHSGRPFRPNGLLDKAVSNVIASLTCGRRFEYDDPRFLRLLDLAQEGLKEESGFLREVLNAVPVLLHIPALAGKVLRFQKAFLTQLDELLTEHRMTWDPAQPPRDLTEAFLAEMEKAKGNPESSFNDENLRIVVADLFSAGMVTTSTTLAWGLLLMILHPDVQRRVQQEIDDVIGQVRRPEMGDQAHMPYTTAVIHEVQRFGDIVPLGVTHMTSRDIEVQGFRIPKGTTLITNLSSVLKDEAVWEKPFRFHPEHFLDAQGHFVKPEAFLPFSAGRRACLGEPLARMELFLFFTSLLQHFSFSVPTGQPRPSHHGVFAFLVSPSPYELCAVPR
structure (smiles),measurement,setting,value
CS(=O)(=O)Oc1ccc2c(NC(N)=O)c(C(=O)c3ccc(Cl)cc3Cl)oc2c1,outcome,[1],inactive
Cc1ccnc(NS(=O)(=O)c2ccc(NC(=O)Nc3ccc(S(=O)(=O)Nc4nccc(C)n4)cc3)cc2)n1,outcome,[1],inactive
same,Potency,[2],inactive
CCCS(=O)(=O)Nc1ccc(F)c(C(=O)c2c[nH]c3ncc(-c4ccc(Cl)cc4)cc23)c1F,outcome,[1],inactive
same,Potency,[2],inactive
CC[C@H](Nc1ncnc2nc[nH]c12)c1nc2cccc(F)c2c(=O)n1-c1ccccc1,outcome,[1],inactive
CCOc1cc(C=C2C(=O)N(c3ccccc3)N=C2C)cc(Cl)c1OCC(=O)OC,outcome,[1],inactive
same,Potency,[2],inactive
NC(=O)C1CCCc2c1[nH]c1ccc(Cl)cc21 (stereo unspecified),outcome,[1],inactive
same,Potency,[2],inactive
COc1cc(F)c(F)c(Nc2ccc(I)cc2F)c1NS(=O)(=O)C1(C[C@H](O)CO)CC1,outcome,[1],inactive
same,Potency,[2],inactive
CCn1c(-c2nonc2N)nc2c(C#CC(C)(C)O)ncc(OC[C@H]3CCCNC3)c21,outcome,[1],inactive
same,Potency,[2],inactive
COc1nc(-c2ccc3c(c2)OCO3)n(-c2ccc(NC(=O)CSc3ccccc3)cc2)n1,outcome,[1],inactive
same,Potency,[2],inactive
CCCn1c(=O)c2[nH]c(C34CC5CC3C[C@@H](C5)C4)nc2n(CCC)c1=O,outcome,[1],inactive
same,Potency,[2],inactive
CCC(=O)N[C@H]1CC[C@H](C(=O)N(C)c2ccc(-c3nc4ccccc4o3)cc2)C1,outcome,[1],inactive
same,Potency,[2],inactive
CCN(c1ccccc1)c1cc(NC)[n+](C)c(C)n1,outcome,[1],inactive
same,Potency,[2],inactive
COc1ccc(-c2ccc3c(N4CCOC[C@H]4C)nc(N4CCOC[C@H]4C)nc3n2)cc1CO,outcome,[1],inactive
same,Potency,[2],inactive
NC(=O)c1ccc(-c2nc(-c3ccc4c(c3)OCCO4)c(-c3ccccn3)[nH]2)cc1,outcome,[1],inactive
same,Potency,[2],inactive
Cn1c(=O)c(F)c(Nc2ccc(I)cc2F)c2c(=O)n(C[C@@H](O)CO)cnc21,outcome,[1],inactive
same,Potency,[2],inactive
COc1ccc(CC2=NN3C([C@@H](CCc4ccccc4)[C@@H](C)O)=NC(C)C3C(=O)N2)cc1OC (stereo partly specified),outcome,[1],inactive
same,Potency,[2],inactive
Nc1nc2[nH]cc(CCc3ccc(C(=O)N[C@@H](CCC(=O)O)C(=O)O)cc3)c2c(=O)[nH]1,outcome,[1],inactive
same,Potency,[2],inactive
CC(C=CC1=C(C)CCCC1(C)C)=CC=CC(C)=CC(=O)O,outcome,[1],inactive
same,Potency,[2],inactive
COc1ccc(COc2cc3oc(=O)c4cc(C(C)O)ccc4c3cc2OC)cc1 (stereo unspecified),outcome,[1],inactive
same,Potency,[2],inactive
CC(=O)NC(C)c1ccc(Oc2ccc(OC(C)C)cc2)cc1 (stereo unspecified),outcome,[1],inactive
same,Potency,[2],inactive
Cc1c(CCOc2ccc(C(=O)O)cc2)c2cc(Cl)ccc2n1C(c1ccccc1)c1ccccc1,outcome,[1],inactive
same,Potency,[2],inactive
Nc1nccc(-c2ccc3noc(-c4ccc(Cl)cc4)c3c2)n1,outcome,[1],inactive
same,Potency,[2],inactive
CCCS(=O)(=O)Nc1ccc(F)c(C(=O)c2c[nH]c3ncc(Cl)cc23)c1F,outcome,[1],inactive
same,Potency,[2],inactive
CC1(C)CNc2cc(NC(=O)c3cccnc3NCc3ccncc3)ccc21,outcome,[1],inactive
same,Potency,[2],inactive
COCC(=O)NCC=Cc1ccc2ncnc(Nc3ccc(Oc4ccc(C)nc4)c(C)c3)c2c1,outcome,[1],inactive
same,Potency,[2],inactive
O=C1CCCC2=C1C(c1[nH]ncc1Cl)N=C(Nc1nc3ccccc3o1)N2 (stereo unspecified),outcome,[1],inactive
same,Potency,[2],inactive
Nc1cccc(S(=O)(=O)N2CCCN(S(=O)(=O)c3ccc4c(c3)OCCO4)CC2)c1,outcome,[1],inactive
same,Potency,[2],inactive
C[C@]12CC[C@H](O)CC1=CC[C@@H]1[C@H]2CC[C@]2(C)C(c3cccnc3)=CC[C@H]12,outcome,[1],inactive
same,Potency,[2],inactive
CN(C)c1ccc(C2Nc3ccc4ccccc4c3C3=C2C(=O)CC(C)(C)C3)cc1Br (stereo unspecified),outcome,[1],inactive
same,Potency,[2],inactive
O=S(=O)(N=Cc1c(O)ccc2ccccc12)c1cccs1,outcome,[1],inactive
same,Potency,[2],inactive
CC1(C)Cc2c(-c3ccccc3)c(-c3ccc(Cl)cc3)c(CC(=O)O)n2C1,outcome,[1],inactive
same,Potency,[2],inactive
Cc1csc(NC(=O)c2sc3nc4c(c(C(F)(F)F)c3c2N)CCC4)n1,outcome,[1],inactive
same,Potency,[2],inactive
CCOC(=O)N[C@@H]1CC[C@@H]2[C@@H](C1)C[C@H]1C(=O)O[C@H](C)[C@H]1[C@@H]2C=Cc1ccc(-c2cccc(F)c2)cn1,outcome,[1],inactive
same,Potency,[2],inactive
Cc1cc(-c2ccc(CC(=O)Nc3ccc(-c4cccnc4)cc3)cc2)ccn1,outcome,[1],inactive
same,Potency,[2],inactive
C[C@]1(c2nc3c(C(N)=O)cccc3[nH]2)CCCN1,outcome,[1],inactive
same,Potency,[2],inactive
CCOc1ccc(Cc2cc([C@@H]3O[C@H](CO)[C@@H](O)[C@H](O)[C@@H]3O)ccc2Cl)cc1,outcome,[1],inactive
same,Potency,[2],inactive
O=C1[C@H](Cc2ccc(O)cc2)N2C(=O)CCN(C(=O)NCc3ccccc3)[C@H]2CN1Cc1cccc2ccccc12,outcome,[1],inactive
same,Potency,[2],inactive
CCOc1cc(N2CCC(O)CC2)ccc1Nc1ncc2c(n1)N(C)c1ccccc1C(=O)N2C,outcome,[1],inactive
same,Potency,[2],inactive
Cc1cc2c(F)c(Oc3ncnn4cc(OC[C@@H](C)O)c(C)c34)ccc2[nH]1,outcome,[1],inactive
same,Potency,[2],inactive
COc1ccc2c3n(c(=NC(=O)c4cccnc4)nc2c1OC)CCN3,outcome,[1],inactive
same,Potency,[2],inactive
O=c1[nH]cnc2[nH]ncc12,outcome,[1],inactive
same,Potency,[2],inactive
same,Potency,[3],inactive
same,Potency,[4],inactive
same,Potency,[5],inactive
same,Potency,[6],inactive
CCCC(CCC)C(=O)O,outcome,[1],inactive
same,Potency,[2],inactive
same,Potency,[3],inactive
same,Potency,[4],inactive
same,Potency,[5],inactive
same,Potency,[6],inactive
CCCc1nn(C)c2c(=O)[nH]c(-c3cc(S(=O)(=O)N4CCN(C)CC4)ccc3OCC)nc12,outcome,[1],inactive
same,Potency,[2],inactive
same,Potency,[3],inactive
same,Potency,[4],inactive
same,Potency,[5],13.5 µM (active)
same,Potency,[6],inactive
